For the first experiment, the target named is T1, ELF5 (Homo sapiens, UniProt Q9UKW6-2 1-255).
T1 sequence: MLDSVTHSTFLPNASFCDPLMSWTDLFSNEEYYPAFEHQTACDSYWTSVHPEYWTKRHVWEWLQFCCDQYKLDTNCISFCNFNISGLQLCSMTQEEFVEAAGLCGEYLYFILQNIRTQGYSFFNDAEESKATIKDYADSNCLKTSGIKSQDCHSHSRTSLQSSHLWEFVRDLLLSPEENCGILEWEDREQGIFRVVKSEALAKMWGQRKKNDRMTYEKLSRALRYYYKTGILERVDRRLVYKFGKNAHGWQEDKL
The experiment can be described thus: DAPPL (digital affinity profiling via proximity ligation, sequencing); 10 mM Tris-HCl pH 7.5, 50 mM NaCl, 1 mM DTT, 4% glycerol, room temperature, 30 min; GST-TFs on glutathione beads, 16-mer random dsDNA library, 0.1% formaldehyde crosslink after washing; high values mean tight binding. To be noted: protein: recombinant; tags: N-terminal GST; dsDNA, one strand shown. A digest of the protocol:
(§1)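 Human transcription factors fused to GST were expressed in yeast, captured on glutathione beads, given DNA barcodes and pooled with a GST-only negative control. Pools were incubated with 200 nmole of a 16-mer random double-stranded DNA library in Tris/NaCl/DTT/glycerol buffer at room temperature for 30 min. They were then washed, crosslinked with 0.1% formaldehyde, proximity-ligated (BsaI/T4 ligase, 1 h, 37 °C), PCR-amplified and sequenced on an Illumina NextSeq500. Binding signal is each 6-mer's read frequency for a factor divided by its frequency for the GST control.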
ETV6, sequence (P41212 whole entry): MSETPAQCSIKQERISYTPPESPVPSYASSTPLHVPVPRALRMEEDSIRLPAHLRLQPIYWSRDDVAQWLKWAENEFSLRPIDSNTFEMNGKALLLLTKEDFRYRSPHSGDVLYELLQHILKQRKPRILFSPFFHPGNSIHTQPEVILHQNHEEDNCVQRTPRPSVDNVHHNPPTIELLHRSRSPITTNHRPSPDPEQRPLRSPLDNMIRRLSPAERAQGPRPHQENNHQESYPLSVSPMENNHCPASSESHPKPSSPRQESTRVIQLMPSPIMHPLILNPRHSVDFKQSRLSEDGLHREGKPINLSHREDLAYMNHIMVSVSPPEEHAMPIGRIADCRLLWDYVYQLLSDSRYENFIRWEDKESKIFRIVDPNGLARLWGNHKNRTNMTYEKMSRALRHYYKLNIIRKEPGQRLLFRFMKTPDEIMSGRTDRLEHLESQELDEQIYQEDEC
Turning to TACGAA, the binding signal was 1.2 fold enrichment (6-mer frequency, TF over GST control).

In the case of CTGGAA, the binding signal is 1.34 fold enrichment (6-mer frequency, TF over GST control).

Consider ATGCAT, for which the binding signal is 1.15 fold enrichment (6-mer frequency, TF over GST control).

For CTTCCT, the binding signal is 5.89 fold enrichment (6-mer frequency, TF over GST control).

For the sequence TCGTTT, the binding signal is 1.27 fold enrichment (6-mer frequency, TF over GST control).

Take TCTCTC: the binding signal is 1.24 fold enrichment (6-mer frequency, TF over GST control).

Regarding GGTCTC, the binding signal was 2.18 fold enrichment (6-mer frequency, TF over GST control).

For the sequence CTACGG, the binding signal is 1.24 fold enrichment (6-mer frequency, TF over GST control).

As for ATTGCA, the binding signal is 1.16 fold enrichment (6-mer frequency, TF over GST control).

As for TTGTGG, the binding signal was 1.32 fold enrichment (6-mer frequency, TF over GST control).

As to AATACG, the binding signal is 1.27 fold enrichment (6-mer frequency, TF over GST control).

On to TACCAT, for which the binding signal is 1.14 fold enrichment (6-mer frequency, TF over GST control).

As to TTAAAC, the binding signal is 1.18 fold enrichment (6-mer frequency, TF over GST control).

CCTTAC: the binding signal was 1.69 fold enrichment (6-mer frequency, TF over GST control).

Take CTCTGA: the binding signal was 1.11 fold enrichment (6-mer frequency, TF over GST control).

Take CTTGTA: the binding signal is 1.36 fold enrichment (6-mer frequency, TF over GST control).

Take TATAAT: the binding signal is 1.18 fold enrichment (6-mer frequency, TF over GST control).

Take AAACAA: the binding signal was 1.28 fold enrichment (6-mer frequency, TF over GST control).

For the sequence CTTCAC, the binding signal is 1.38 fold enrichment (6-mer frequency, TF over GST control).

Take ATAAAT: the binding signal was 1.08 fold enrichment (6-mer frequency, TF over GST control).

For the sequence AATCTT, the binding signal is 1.43 fold enrichment (6-mer frequency, TF over GST control).

For TTTGAT, the binding signal was 1.26 fold enrichment (6-mer frequency, TF over GST control).

For the sequence TCTATT, the binding signal is 1.18 fold enrichment (6-mer frequency, TF over GST control).

For the sequence TACGAT, the binding signal is 1.03 fold enrichment (6-mer frequency, TF over GST control).

As to CCCGTA, the binding signal is 1.21 fold enrichment (6-mer frequency, TF over GST control).

For the sequence TTCTCG, the binding signal was 1.47 fold enrichment (6-mer frequency, TF over GST control).

GTAAAC: the binding signal was 1.22 fold enrichment (6-mer frequency, TF over GST control).

Turning to GTTCTG, the binding signal was 1.1 fold enrichment (6-mer frequency, TF over GST control).

Take TTTAAG: the binding signal was 1.32 fold enrichment (6-mer frequency, TF over GST control).

Turning to CAAAAT, the binding signal was 1.13 fold enrichment (6-mer frequency, TF over GST control).

For the sequence TACTCA, the binding signal is 1.18 fold enrichment (6-mer frequency, TF over GST control).

With AAATAT, the binding signal is 1.41 fold enrichment (6-mer frequency, TF over GST control).

As to AATTAC, the binding signal is 1.33 fold enrichment (6-mer frequency, TF over GST control).

Regarding ATGAAC, the binding signal is 1.29 fold enrichment (6-mer frequency, TF over GST control).

Regarding TCTTTG, the binding signal is 1.09 fold enrichment (6-mer frequency, TF over GST control).

Consider ATCCAT, for which the binding signal was 1.09 fold enrichment (6-mer frequency, TF over GST control).

For the sequence ATCCCC, the binding signal is 1.46 fold enrichment (6-mer frequency, TF over GST control).

Regarding CTTGGG, the binding signal was 1.19 fold enrichment (6-mer frequency, TF over GST control).

On to AACATA, for which the binding signal is 1.3 fold enrichment (6-mer frequency, TF over GST control).

Take TCCTTT: the binding signal is 2 fold enrichment (6-mer frequency, TF over GST control).

In a further experiment the target is T2, ETV3 (Homo sapiens, UniProt P41162-2 1-143).
T2 sequence: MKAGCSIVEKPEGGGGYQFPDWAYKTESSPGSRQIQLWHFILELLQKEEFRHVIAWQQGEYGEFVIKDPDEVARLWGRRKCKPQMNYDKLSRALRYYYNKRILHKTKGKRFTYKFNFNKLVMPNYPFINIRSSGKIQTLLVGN
The experiment is described as above. To be noted: protein: recombinant; tags: N-terminal GST; dsDNA, one strand shown. An outline of the steps: as §1
Turning to TACGAA, the binding signal was 1.19 fold enrichment (6-mer frequency, TF over GST control).

Regarding CTGGAA, the binding signal was 1.27 fold enrichment (6-mer frequency, TF over GST control).

In the case of ATGCAT, the binding signal is 1.26 fold enrichment (6-mer frequency, TF over GST control).

Regarding CTTCCT, the binding signal was 3.61 fold enrichment (6-mer frequency, TF over GST control).

Regarding TCGTTT, the binding signal is 1.25 fold enrichment (6-mer frequency, TF over GST control).

Consider TCTCTC, for which the binding signal is 1.37 fold enrichment (6-mer frequency, TF over GST control).

Consider GGTCTC, for which the binding signal is 2.64 fold enrichment (6-mer frequency, TF over GST control).

For the sequence CTACGG, the binding signal is 1.29 fold enrichment (6-mer frequency, TF over GST control).

As for ATTGCA, the binding signal is 1.09 fold enrichment (6-mer frequency, TF over GST control).

In the case of TTGTGG, the binding signal is 1.37 fold enrichment (6-mer frequency, TF over GST control).

In the case of AATACG, the binding signal was 1.19 fold enrichment (6-mer frequency, TF over GST control).

As to TACCAT, the binding signal was 1.17 fold enrichment (6-mer frequency, TF over GST control).

In the case of TTAAAC, the binding signal was 1.23 fold enrichment (6-mer frequency, TF over GST control).

As to CCTTAC, the binding signal is 1.31 fold enrichment (6-mer frequency, TF over GST control).

For CTCTGA, the binding signal is 1.19 fold enrichment (6-mer frequency, TF over GST control).

In the case of CTTGTA, the binding signal is 1.48 fold enrichment (6-mer frequency, TF over GST control).

With TATAAT, the binding signal was 1.19 fold enrichment (6-mer frequency, TF over GST control).

As for AAACAA, the binding signal was 1.3 fold enrichment (6-mer frequency, TF over GST control).

CTTCAC: the binding signal is 1.45 fold enrichment (6-mer frequency, TF over GST control).

Take ATAAAT: the binding signal is 1.19 fold enrichment (6-mer frequency, TF over GST control).

On to AATCTT, for which the binding signal is 1.31 fold enrichment (6-mer frequency, TF over GST control).

Turning to TTTGAT, the binding signal is 1.32 fold enrichment (6-mer frequency, TF over GST control).

Turning to TCTATT, the binding signal was 1.25 fold enrichment (6-mer frequency, TF over GST control).

Take TACGAT: the binding signal is 1 fold enrichment (6-mer frequency, TF over GST control).

For CCCGTA, the binding signal was 1.21 fold enrichment (6-mer frequency, TF over GST control).

Consider TTCTCG, for which the binding signal is 1.27 fold enrichment (6-mer frequency, TF over GST control).

Regarding GTAAAC, the binding signal was 1.3 fold enrichment (6-mer frequency, TF over GST control).

Turning to GTTCTG, the binding signal is 1.13 fold enrichment (6-mer frequency, TF over GST control).

On to TTTAAG, for which the binding signal was 1.24 fold enrichment (6-mer frequency, TF over GST control).

CAAAAT: the binding signal was 1.12 fold enrichment (6-mer frequency, TF over GST control).

As to TACTCA, the binding signal is 1.14 fold enrichment (6-mer frequency, TF over GST control).

In the case of AAATAT, the binding signal is 1.29 fold enrichment (6-mer frequency, TF over GST control).

In the case of AATTAC, the binding signal was 1.26 fold enrichment (6-mer frequency, TF over GST control).

In the case of ATGAAC, the binding signal was 1.28 fold enrichment (6-mer frequency, TF over GST control).

TCTTTG: the binding signal is 1.21 fold enrichment (6-mer frequency, TF over GST control).

Regarding ATCCAT, the binding signal is 1.19 fold enrichment (6-mer frequency, TF over GST control).

As to ATCCCC, the binding signal was 1.35 fold enrichment (6-mer frequency, TF over GST control).

In the case of CTTGGG, the binding signal is 1.26 fold enrichment (6-mer frequency, TF over GST control).

Regarding AACATA, the binding signal is 1.27 fold enrichment (6-mer frequency, TF over GST control).

As to TCCTTT, the binding signal is 1.78 fold enrichment (6-mer frequency, TF over GST control).

For the next experiment, the target named is ETV6 (Homo sapiens, UniProt P41212 1-452). The description is as above. To be noted: protein: recombinant; tags: N-terminal GST; dsDNA, one strand shown. A digest of the protocol:
as §1
Turning to TACGAA, the binding signal was 1.18 fold enrichment (6-mer frequency, TF over GST control).

As to CTGGAA, the binding signal is 1.34 fold enrichment (6-mer frequency, TF over GST control).

Consider ATGCAT, for which the binding signal was 1.2 fold enrichment (6-mer frequency, TF over GST control).

For the sequence CTTCCT, the binding signal was 3.81 fold enrichment (6-mer frequency, TF over GST control).

Consider TCGTTT, for which the binding signal was 1.15 fold enrichment (6-mer frequency, TF over GST control).

TCTCTC: the binding signal was 1.27 fold enrichment (6-mer frequency, TF over GST control).

For the sequence GGTCTC, the binding signal was 1.99 fold enrichment (6-mer frequency, TF over GST control).

On to CTACGG, for which the binding signal is 1.19 fold enrichment (6-mer frequency, TF over GST control).

Turning to ATTGCA, the binding signal was 1.21 fold enrichment (6-mer frequency, TF over GST control).

On to TTGTGG, for which the binding signal is 1.29 fold enrichment (6-mer frequency, TF over GST control).

With AATACG, the binding signal was 1.26 fold enrichment (6-mer frequency, TF over GST control).

Turning to TACCAT, the binding signal was 1.17 fold enrichment (6-mer frequency, TF over GST control).

For the sequence TTAAAC, the binding signal is 1.3 fold enrichment (6-mer frequency, TF over GST control).

In the case of CCTTAC, the binding signal was 1.28 fold enrichment (6-mer frequency, TF over GST control).

On to CTCTGA, for which the binding signal was 1.16 fold enrichment (6-mer frequency, TF over GST control).

In the case of CTTGTA, the binding signal was 1.37 fold enrichment (6-mer frequency, TF over GST control).

Regarding TATAAT, the binding signal is 1.24 fold enrichment (6-mer frequency, TF over GST control).

As to AAACAA, the binding signal was 1.31 fold enrichment (6-mer frequency, TF over GST control).

Consider CTTCAC, for which the binding signal was 1.43 fold enrichment (6-mer frequency, TF over GST control).

For ATAAAT, the binding signal was 1.25 fold enrichment (6-mer frequency, TF over GST control).

Regarding AATCTT, the binding signal was 1.31 fold enrichment (6-mer frequency, TF over GST control).

With TTTGAT, the binding signal is 1.26 fold enrichment (6-mer frequency, TF over GST control).

As for TCTATT, the binding signal is 1.29 fold enrichment (6-mer frequency, TF over GST control).

With TACGAT, the binding signal was 1.03 fold enrichment (6-mer frequency, TF over GST control).

For CCCGTA, the binding signal was 1.25 fold enrichment (6-mer frequency, TF over GST control).

With TTCTCG, the binding signal was 1.36 fold enrichment (6-mer frequency, TF over GST control).

Regarding GTAAAC, the binding signal is 1.21 fold enrichment (6-mer frequency, TF over GST control).

With GTTCTG, the binding signal is 1.1 fold enrichment (6-mer frequency, TF over GST control).

Turning to TTTAAG, the binding signal is 1.26 fold enrichment (6-mer frequency, TF over GST control).

As for CAAAAT, the binding signal is 1.26 fold enrichment (6-mer frequency, TF over GST control).

Turning to TACTCA, the binding signal was 1.22 fold enrichment (6-mer frequency, TF over GST control).

AAATAT: the binding signal is 1.43 fold enrichment (6-mer frequency, TF over GST control).

Take AATTAC: the binding signal is 1.38 fold enrichment (6-mer frequency, TF over GST control).

For ATGAAC, the binding signal is 1.24 fold enrichment (6-mer frequency, TF over GST control).

As to TCTTTG, the binding signal was 1.16 fold enrichment (6-mer frequency, TF over GST control).

Consider ATCCAT, for which the binding signal was 1.09 fold enrichment (6-mer frequency, TF over GST control).

With ATCCCC, the binding signal was 1.29 fold enrichment (6-mer frequency, TF over GST control).

With CTTGGG, the binding signal was 1.23 fold enrichment (6-mer frequency, TF over GST control).

Turning to AACATA, the binding signal was 1.27 fold enrichment (6-mer frequency, TF over GST control).

For the sequence TCCTTT, the binding signal was 1.76 fold enrichment (6-mer frequency, TF over GST control).

For the origin of these results see paper PMC7862700, “An all-to-all approach to the identification of sequence-specific readers for epigenetic DNA modifications on cytosine”.
